The source of these data is PubChem BioAssay (NCI).

This is part of a sample that, as a whole, favours compounds with a hit. Of some 83,000 tested, about 20% had one in any assay.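 Cells were grown in 96-well plates and exposed to the test compound at a single concentration for 48 hours; results are reported as percent growth, with values below 10 considered active.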 The source made the active and inactive calls.

This assay concerns HT29 colon. Description: NCI-60 one-dose screen, 48 h (100 = growth as untreated, 0 = no growth, -100 = all killed). The conditions noted are these: 10 µM unless noted. As for the experimental part:
Growth inhibition of the HT29 human tumor cell line is measured as a screen for anti-cancer activity. Cells are grown in 96 well plates and exposed to the test compound for 48 hours. Compounds are tested at a single concentration, which is 10^-5 M for most compounds. The reported endpoint is percent growth (GI% or GIPRCNT), where numbers from 0 - 100% represent growth inhibition, and numbers from -100% - 0 represent cell death. For example, a value of 40 represents 60% growth inhibition. A value of 0 means no net growth occurred over the course of the experiment. A value of -40 indicates 40% of cells at the beginning of the experiment died by the end of the experiment. A value of -100 means all cells are dead at the end of the experiment.
NCI-60 Human Tumor Cell Lines Screen was performed using the standard one-dose NCI protocol, which is described in more detail at https://dtp.cancer.gov/discovery_development/nci-60/default.htm.
Compounds with GIPRCNT values below 10 were considered active. Activity score was based on GIPRCNT using the following formula: […]
Score is 0 for GIPRCNT values of 100 or above, 50 for GIPRCNT values of 0, and 100 for GIPRCNT values of -100.
Consider `O=C1c2c(c3c4cc(Br)ccc4[nH]c3c3ccc4ccccc4c23)C(=O)N1O`, for which the growth was 30% (inactive).
To `COc1ccc(NS(=O)(=O)c2ccc(-c3cnc(C4CC4)o3)cc2)cc1` belongs 19% (inactive); to `CNc1ccc(Br)cc1-c1n[nH]c(=O)[nH]c1=O`, 112% (inactive).
`COc1ccccc1-n1c(SCc2cc(OC)c(OC)c(OC)c2)nc2ccc(Cl)cc2c1=O`: the growth is 7.69% (active).
The figure for `CCCCc1ccc(NC(=O)C(F)(F)F)cc1` is 99.8% (inactive); for `CC1(C)CC(=O)C2=C(C1)Nc1cc3c(cc1C2c1ccc(F)cc1)OCO3` (stereo not given) it is 93.2% (inactive); for `CC(=O)Nc1ccc(Sc2ccc([N+](=O)[O-])o2)cc1` it is 26.4% (inactive).
To `COCCOC1=C(Cl)C(=O)c2ccccc2C1=O` belongs 99% (inactive); to `Cc1ccc(C(=O)Nc2ccccc2N)cc1`, 79.4% (inactive).
To `COc1cc(OCc2cccc(-c3ccc(C(O)c4nccs4)cc3)c2C)cc(OC)c1C=O` (stereo not given) belongs 48.7% (inactive).
Turning to `CCOC(=O)n1cc(C2=C(c3cn(C)c4ccccc34)COC2=O)c2ccccc21`, the growth was 9.6% (active).
To `O=C(COc1cccc(/C=C2\COc3ccccc3C2=O)c1)c1ccccc1` belongs 41.2% (inactive); to `Cc1cc(Cl)c2c(Cl)ccc(Cl)c2n1`, 102% (inactive).
The figure for `COC(=O)c1ccc(C(=O)Nc2ccccc2N)cc1` is 86.9% (inactive); for `Nc1nc(N)c(N=Nc2c(Br)cc(S(N)(=O)=O)cc2Br)c(N)n1` it is 115% (inactive).
The figure for `O=[N+]([O-])c1cc2c(cc1Br)C1C(C3C2C(Cl)(Cl)C(Cl)=C(Cl)C3(Cl)Cl)C(Cl)(Cl)C(Cl)=C(Cl)C1(Cl)Cl` (stereo not given) is 102% (inactive); for `COc1ccc(/C=C(\C#N)c2cc3ccccc3n2C)cc1` it is 9.49% (active).
`Cc1ccc2nc(NC(=O)CSC(=S)N3CCN(Cc4ccccc4)CC3)sc2c1`: the growth is -62.7% (active).
To `C=CC(=O)N1CC2(CC(n3nc(-c4ccc(Oc5ccccc5)cc4)c4c(N)ncnc43)C2)C1` belongs 31.7% (inactive).
To `CC[Si](CC)(CC)OC1[C@@H](O[Si](CC)(CC)CC)[C@@H](CNC(=O)NC)O[C@H]1n1cnc2c(NC(=O)Nc3ccccc3)ncnc21` (stereo not given in full) belongs 50.2% (inactive); to `CCOC(=O)c1sc(NC(=O)CN2CCC(Cc3ccccc3)CC2)nc1C`, 79.8% (inactive); to `COc1cccc(C2C3=C(COC3=O)N(CCO)c3cc4c(cc32)OCO4)c1` (stereo not given), 0.226% (active).
To `Oc1cccc(Nc2nc(-c3ccccn3)cs2)c1` belongs 112% (inactive); to `COc1cccc(C2C3=C(COC3=O)N(CCO)c3cc4c(cc32)CCC4)c1` (stereo not given), -28.2% (active).
Take `O=C1CCC(N2Cc3c(C#CCCCNC(=O)c4cc5c(o4)C(=O)c4ccccc4C5=O)cccc3C2=O)C(=O)N1` (stereo not given): the growth was -15.4% (active).
The figure for `CCOC(=O)c1cc2c(n(C)c1=O)-c1cnn(-c3ccc(OC)cc3)c1CC2` is 95.6% (inactive); for `COc1cc(/C=C/C(=O)C2=C(/C=C/c3ccc(O)c(OC)c3)NC(=O)NC2c2ccc(O)c(OC)c2)ccc1O` (stereo not given) it is 54.1% (inactive).
The figure for `O=C1NC(=O)C2(CCCC2C(=O)O)N1` (stereo not given) is 108% (inactive); for `CCCCCCCCCCCC(=O)[O][Sn]([CH2]CCC)([CH2]CCC)[CH2]CCC` it is -90.3% (active).
To `O=C(CCCCCCC(=O)Nc1ccc2c(c1)/C(=C/c1ccc[nH]1)C(=O)N2)NO` belongs 8.62% (active).
As to `Cc1nn(-c2ccccc2)c2nc3nc4c(c(N)c3c(-c3ccc(Cl)cc3)c12)CCC4`, the growth is 55.2% (inactive).
To `O=C1C(Cl)=C(NCCCN2CCOCC2)C(=O)c2ccccc21` belongs 93.7% (inactive); to `COc1ccc2nc(-n3nc(C)cc3C)c(-n3nc(C)cc3C)nc2c1`, 100% (inactive); to `COc1ccc(-c2csc3c2-n2cccc2C3=O)cc1O`, 23.9% (inactive).
Turning to `COc1cc(C(F)(F)F)ccc1-c1cc(-c2ccc(F)cc2)n[nH]1`, the growth is 92.5% (inactive).
For `COC(=O)[C@@H]1CCCN1C(=O)[C@@H]1CCCN1C(=O)[C@@H](Cc1c[nH]c2ccccc12)NC(=S)Nc1cc(C(F)(F)F)cc(C(F)(F)F)c1`, the growth was 51.1% (inactive).
The figure for `O=[N+]([O-])c1ccc(C=C2C(Cl)=C(Cl)C(Cl)=C2Cl)cc1` is 30.9% (inactive).
As for `CCCCCCCC/C=C\CCCCCCCCOc1cccc(CC(=O)NCC[N+]2(C)CCCCC2)c1`, the growth was 27% (inactive).
To `COc1cc(-c2nc3ccccc3o2)cc(CN2CCN(c3ccccc3)CC2)c1O` belongs 93.8% (inactive); to `CCOC(=O)c1c(Cl)c2c(n1Cc1ccc(OC)cc1)-c1oncc1CCC2`, 78.8% (inactive).
